# Test results: the supplement of paper PMC3545927
# This is one part of the list. How many sequences the whole screen found active is unknown.
# Target: furin, P09958
# Assay: furin cleavage Z-score vs untreated control; higher = more cleavage, active = 3.5 or more, inactive = 1 or less, 8 variable residues between constant flanks
# Summary of the method: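 The cleavage Z-score is the log read count relative to furin-free reactions, lowess-adjusted and scaled by median absolute deviation. Counts came from sequencing DNA released from bead-bound 8-mer peptide–cDNA fusions after digestion with purified furin for 7.5, 15 or 30 min.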
# 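Further: purified furin at 1:10 enzyme:substrate in 50 mM HEPES pH 7.5.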
# Sequence of furin, P09958 (P09958 whole entry): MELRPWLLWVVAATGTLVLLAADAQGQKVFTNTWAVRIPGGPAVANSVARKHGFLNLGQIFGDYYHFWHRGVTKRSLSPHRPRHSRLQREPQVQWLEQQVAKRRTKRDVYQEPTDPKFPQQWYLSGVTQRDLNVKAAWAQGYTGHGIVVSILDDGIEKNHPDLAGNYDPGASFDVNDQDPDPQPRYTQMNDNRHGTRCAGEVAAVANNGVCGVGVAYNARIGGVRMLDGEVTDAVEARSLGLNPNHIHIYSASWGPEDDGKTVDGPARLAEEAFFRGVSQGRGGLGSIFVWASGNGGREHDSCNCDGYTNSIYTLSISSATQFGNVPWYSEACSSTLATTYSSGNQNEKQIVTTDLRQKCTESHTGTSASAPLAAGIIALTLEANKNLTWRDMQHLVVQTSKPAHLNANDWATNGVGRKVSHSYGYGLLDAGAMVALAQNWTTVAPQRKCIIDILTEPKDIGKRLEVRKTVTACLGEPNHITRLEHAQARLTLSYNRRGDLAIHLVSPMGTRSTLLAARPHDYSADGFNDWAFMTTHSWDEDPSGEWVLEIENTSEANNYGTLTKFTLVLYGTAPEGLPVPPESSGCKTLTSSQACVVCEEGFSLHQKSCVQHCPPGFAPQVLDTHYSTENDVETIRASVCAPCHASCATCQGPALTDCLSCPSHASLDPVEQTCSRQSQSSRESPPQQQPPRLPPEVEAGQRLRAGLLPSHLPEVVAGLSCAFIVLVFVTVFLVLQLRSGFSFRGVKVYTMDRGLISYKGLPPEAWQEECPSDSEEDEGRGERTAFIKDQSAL
Sequence,furin cleavage Z-score (7.5 min),furin cleavage Z-score (15 min),furin cleavage Z-score (30 min)
CASDPCSAHLAGNASASA [HC2491],-0.0824 (inactive),0.0077 (inactive),0.561 (inactive)
CAFTPCSAHLAGNASASA [HC2467],-2.12 (inactive),-1.48 (inactive),-1.08 (inactive)
CATTPCSKSWAGNASASA [HC1894],0.86 (inactive),-0.828 (inactive),1.43
CALVGAPLGGAGNASASA [HC230],0.473 (inactive),0.0326 (inactive),-0.438 (inactive)
CAEYPCHRPSAGNASASA [HC2329],-1.31 (inactive),-1.61 (inactive),0.059 (inactive)
CAWWRRRRRSAGNASASA [FS-1503],12.2 (active),12.2 (active),8.61 (active)
CAWLIRRRRSAGNASASA [FS-1180],13.7 (active),13.5 (active),11.2 (active)
CAFYNRRRRSAGNASASA [FS-528],10.4 (active),10.5 (active),8.75 (active)
CARSTRDVQAAGNASASA [FS-3212],6.84 (active),7.38 (active),6.15 (active)
CADLARHYKSAGNASASA [FS-982],1.07,-0.538 (inactive),-1.88 (inactive)
CAYKGVWRVDAGNASASA [HC1168],-0.715 (inactive),-0.703 (inactive),0.326 (inactive)
CAHFLSQTKQAGNASASA [HC946],-1.62 (inactive),-0.0771 (inactive),0.398 (inactive)
CASTPCSAHYAGNASASA [HC2569],-0.833 (inactive),0.198 (inactive),0.946 (inactive)
CATTRVRRRSAGNASASA [FS-1100],8.61 (active),10.7 (active),6.67 (active)
CAVFGPLWILAGNASASA [HC608],-0.487 (inactive),-1.14 (inactive),-0.989 (inactive)
CARRPRHLSAAGNASASA [FS-1837],5.27 (active),4.94 (active),5.51 (active)
CARTPRSSSAAGNASASA [FS-2833],0.99 (inactive),-0.243 (inactive),2.32
CARRPRRVEAAGNASASA [FS-1921],1.67,1.82,3.69 (active)
CARTPREVEAAGNASASA [FS-2467],1.78,1.61,4.16 (active)
CARRPQDVKFAGNASASA [HC169],-0.409 (inactive),-1.01 (inactive),-0.285 (inactive)
CARRPRRVIAAGNASASA [FS-2179],-0.112 (inactive),2.08,3.81 (active)
CARRLRDQEAAGNASASA [FS-1781],0.143 (inactive),-1.21 (inactive),-0.196 (inactive)
CARRPRQKEAAGNASASA [FS-2782],0.0199 (inactive),-1.9 (inactive),-0.838 (inactive)
